TDP1 cell noCPT – qHTS for Inhibitors of human tyrosyl-DNA phosphodiesterase 1 (TDP1): qHTS in cells in absence of CPT; DT40 Tdp1-/- hTDP1 cells, no CPT, ATP luminescence, 48 h; Potency, µM (doses to about 46.2 µM), inactives show at the highest dose activity change, negative = growth inhibition, hits mostly inhibitors; 420,000 compounds, 15% hits; AID 686978, 2013; note: potency is the fitted concentration of half-maximal effect; % is set by controls: 0 for no effect and ±100 for the full control effect; nearly all actives have a fitted effect of over 55% in size
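Chicken DT40 Tdp1-/- cells complemented with human TDP1, screened without camptothecin (DMSO vehicle only), 400 cells/well. Compounds pin-transferred, cells incubated at 37 °C for at least 48 hr. Growth read as ATP-dependent luminescence (CellTiter-Glo, 30 min at RT).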
DT40 TDP1 CPT – qHTS for Inhibitors of human tyrosyl-DNA phosphodiesterase 1 (TDP1): qHTS in cells in presence of CPT; chicken DT40 Tdp1-/-;hTDP1 cells + 20 nM CPT, ATP luminescence, 48 h; 420,000 compounds, 12% hits; Potency, µM (highest dose often 46.2 µM), for inactives: at the top dose activity change, negative = growth inhibition, usual class: inhibitors; note: potency is the fitted concentration of half-maximal effect; % is set by controls: 0 for no effect and ±100 for the full control effect; nearly all actives have a fitted effect of over 55% in size
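Chicken DT40 Tdp1-/- cells stably complemented with human TDP1 were seeded at 400 cells/well in medium containing 20 nM camptothecin, exposed to pin-transferred compounds, and grown at 37 °C for at least 48 hr. Viability was read as ATP luminescence.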
IL-1B inflam inh – qHTS for Inhibitors of Inflammasome Signaling: IL-1-beta AlphaLISA Primary Screen | THP-1 LPS/ATP IL-1B secretion, AlphaLISA, 16 h; active compounds read low | activity change, % at 57.5 µM | 360,000 compounds, 4.7% hits | AID 743279, 2014; in the data active = activity change below about -50%; inconclusive = mostly about -30% to -49%; note: % is set by controls: 0 for no effect and ±100 for the full control effect
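Secreted IL-1B measured by AlphaLISA bead assay after 16 h compound exposure of THP-1 cells; compounds (final up to 57.5 uM) added 1 h before LPS (250 ng/mL) and ATP (1.25 mM) stimulation; lower signal means less secretion.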
HepG2 viability – qHTS for Inhibitors of TGF-b: Cytotox Counterscreen; AID 588856, 2011; HepG2 CAGA-GFP viability, ATP luminescence, 18 h; Potency, µM (titrated, usually from 46.1 µM), for inactives: at the highest dose activity change, negative = cytotoxicity, hits mostly cytotoxic; 410,000 compounds, 0.76% hits; note: potency is the fitted concentration of half-maximal effect
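HepG2 CAGA-GFP cells (1000/well, DMEM with 1% FBS) received compound, then TGF-beta at 500 pg/mL final, and were incubated 18 hours at 37 degrees C. Viability was read by CellTiter-Glo luminescence. Media-only wells were set as complete cell-killing and DMSO as no toxicity.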
TGFb inhibitor – qHTS for Inhibitors of TGF-b. AID 588855, 2011. HepG2 CAGA-GFP TGF-b/SMAD3 reporter, GFP fluorescence, 18 h; TGF-beta stimulated, 500 pg/mL final. Potency, µM (highest dose often 46.1 µM), without a hit: top-dose activity, negative = inhibition, actives largely listed as inhibitors. 410,000 compounds, 1.2% hits; note: potency is the fitted concentration of half-maximal effect; % is set by controls: 0 for no effect and ±100 for the full control effect; nearly all actives have a fitted effect of over 65% in size
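Per well, imaged GFP fluorescence of HEPG2 CAGA-GFP cells gives the signal; cells get compound, then TGF-beta (500 pg/mL final), 18 h at 37 degrees C; %Activity versus -TGF-beta and +DMSO controls.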
S-ASM inh – Inhibitors of Secretory Acid Sphingomyelinase (S-ASM): qHTS | Sphingomyelin phosphodiesterase (Homo sapiens), P17405 | placental ASM, HMU-PC fluorogenic substrate, 60 min | Potency, µM (highest dose often 57.5 µM), without a hit: top-dose activity change, negative = inhibition, hits mostly inhibitors | 340,000 compounds, 0.006% hits | AID 504937, 2011; note: potency is the fitted concentration of half-maximal effect
Target sequence (P17405 47-631 limits assumed): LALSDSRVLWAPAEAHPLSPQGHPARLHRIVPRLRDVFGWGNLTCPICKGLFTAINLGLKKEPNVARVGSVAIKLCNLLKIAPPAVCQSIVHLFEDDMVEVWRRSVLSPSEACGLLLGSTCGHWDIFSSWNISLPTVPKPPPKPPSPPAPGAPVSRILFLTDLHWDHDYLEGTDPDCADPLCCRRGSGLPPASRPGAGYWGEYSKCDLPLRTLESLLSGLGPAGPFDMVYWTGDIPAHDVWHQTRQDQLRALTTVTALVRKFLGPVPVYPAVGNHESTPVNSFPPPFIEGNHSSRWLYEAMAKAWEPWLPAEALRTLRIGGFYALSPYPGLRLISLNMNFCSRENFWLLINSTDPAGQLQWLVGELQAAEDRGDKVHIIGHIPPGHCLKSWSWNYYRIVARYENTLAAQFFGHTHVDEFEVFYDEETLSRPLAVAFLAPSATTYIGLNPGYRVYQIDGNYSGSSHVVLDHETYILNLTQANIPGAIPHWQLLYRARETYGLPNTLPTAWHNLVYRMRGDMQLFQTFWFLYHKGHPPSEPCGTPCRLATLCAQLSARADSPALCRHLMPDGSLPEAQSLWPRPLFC
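HMU-PC0 cleavage (9 uM final) by human placental ASM, 60 min at 37 °C following 10 min compound exposure at RT; stopped at pH 10, fluorescence Ex 386/Em 447 nm.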
* marks the source's active call; other numbers are inactive results; i = inactive; ? = inconclusive; · = no result shown; ! = not confirmed by another sample. Rows were chosen to be rich in hits. Some 19% of all compounds tested hit in one or more screens of this group. Unless noted, calls come from the whole dose curve; as a rule, active = well fitted curve in the direction sought with a large enough effect; inconclusive = small, poorly fitted or top-dose-only effect, or another doubt; inactive = no such curve, though single readings can be large; an effect the other way counts as inactive or inconclusive.

SMILES	TDP1 cell noCPT	DT40 TDP1 CPT	IL-1B inflam inh	HepG2 viability	TGFb inhibitor	S-ASM inh
CC1CC(C)CN(S(=O)(=O)c2ccc3c(c2)CCN3C(=O)C2CC2)C1 (stereo not given)	-28%	?	10	-1%	-1%	-1%
CC(=O)N(c1ccc2ccccc2c1)C1SC(=O)N(c2cccc(C)c2)C1=O (stereo not given)	-14%	4%	·	·	·	·
O=C(Nn1c(-c2ccncc2)nc2ccccc2c1=O)c1ccccc1Br	-10%	27%	17	-4%	-1%	2%
CC1CCc2nc(NC(=O)CN3CCN(Cc4ccc5c(c4)OCO5)CC3)sc2C1 (stereo not given)	16µM*	18µM*	?	-42%	?	0%
CCc1cc2c(=O)c(-c3ccc(F)cc3)c(C)oc2cc1OCC(=O)O	2%	20%	8	-4%	7%	4%
CCOC(=O)C1CCCN(S(=O)(=O)c2ccc(F)c(C(=O)Nc3ccc(F)c(F)c3)c2)C1 (stereo not given)	16µM*	23µM*!	-66*	-22%	2%	-2%
CCC(C)(C)NC(=O)C1CCN(S(=O)(=O)c2c(C)noc2/C=C/c2ccc(C)cc2)CC1	?	23µM*	·	-14%	-8%	·
CC(=O)c1cccc(-c2ccnc3c2CC(C(=O)NCc2ccccc2)O3)c1 (stereo not given)	0.65µM*	0.73µM*	50	-16%	-9%	·
CCOC(=O)c1cccc(NC(=O)CN2C(=O)C3C4C=CC(C4)C3C2=O)c1 (stereo not given)	-5%	2%	-95*	-18%	-1%	3%
Cc1cccc(-n2ncc3c(NC4CCCC4)ncnc32)c1	-52%	21µM*	·	-6%	47%	·
CCCCc1c(-c2cccc(Cl)c2)ncn1CCc1ccccc1OC	8.2µM*	8.2µM*	-58*	·	·	·
CCCCN1CCNC[C@@H]1Cc1ccccc1	8%	11%	16	7%	-20%	8%
COc1ccc(NC(=O)NCc2cccnc2)c(OC)c1	2%	0%	1	-19%	-13%	-1%
O=C(NCCCN1CCN(c2cccc(Cl)c2)CC1)C1CCC(=O)N1Cc1ccccc1Cl (stereo not given)	?	16µM*	-55*	-41%	?	6%
Cc1ccc(NC(=O)CSc2nc3c(c(=O)[nH]2)CCC3)c(C)c1	18%	-12%	13	1%	-14%	1%
CC1=C(C(=O)OC2CCCC2)C(c2coc3ccccc3c2=O)C2=C(CC(C)(C)CC2=O)N1 (stereo not given)	?	16µM*	-11	-17%	-4%	7%
O=C(O/N=C\c1ccc(N2CCCCC2)c([N+](=O)[O-])c1)c1ccc(Cl)cc1Cl	-24%	?	-1	7%	1%	-5%
Cc1ccc(NC(=O)Cn2nc(-c3ccc(F)cc3)c3cnc4ccc(C)cc4c32)cc1	-1%	-15%	·	4%	30%	·
CC(=O)N1CCSc2ccc(S(=O)(=O)Nc3cccc(C)c3)cc21	13µM*	18µM*	14	-23%	-22%	2%
COc1ccc(/C=N/NC(=O)c2cccc([N+](=O)[O-])c2)cc1OC	9%	-10%	-8	-15%	-11%	-3%
COc1ccccc1C(C#N)c1cccc(Cl)n1 (stereo not given)	-22%	-16%	-1	4%	13%	2%
COc1cc(-c2nccc3cc4c(cc23)OCO4)cc(OC)c1OC	4.6µM*	5.8µM*	21	-7%	8%	-1%

Screening data from PubChem BioAssay.
